Screening data from PubChem.
Cruzain inh noDet: cruzain (T. cruzi) inhibition without detergent | P25779 | purified cruzain, Z-FR-AMC fluorescence, no detergent | Potency, µM, without a hit: max response, negative = inhibition, most hits filed as inhibitors | actives 2.3% (n = 200,000) | AID 1476;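 further: plate controls were enzyme without inhibitor for no effect and buffer without enzyme for full effect; nearly all actives have a fitted effect of over 40% in size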
Target sequence (P25779 123-467 limits assumed): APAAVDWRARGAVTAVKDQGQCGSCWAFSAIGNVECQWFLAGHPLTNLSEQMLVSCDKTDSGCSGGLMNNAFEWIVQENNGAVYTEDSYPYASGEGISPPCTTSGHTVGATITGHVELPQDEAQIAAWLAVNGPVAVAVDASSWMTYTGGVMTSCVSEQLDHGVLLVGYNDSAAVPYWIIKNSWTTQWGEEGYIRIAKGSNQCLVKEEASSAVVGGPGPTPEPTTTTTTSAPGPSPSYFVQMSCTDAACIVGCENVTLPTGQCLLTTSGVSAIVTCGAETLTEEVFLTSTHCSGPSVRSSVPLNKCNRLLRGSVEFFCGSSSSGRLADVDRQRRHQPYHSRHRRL
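Detergent-free condition (0.00005% Triton X-100) in acetate buffer pH 5.5 with DTT. 1.5 nM enzyme and compound were pre-mixed 15 min, then 2 uM Z-FR-AMC substrate added; reaction progress from fluorescence change between first and third reads (60 s).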
Cruzain Triton: cruzain (T. cruzi) inhibition with detergent. actives 0.43% (n = 200,000). P25779. AID 1478. Potency, µM, for the others: max response, negative = inhibition, actives largely listed as inhibitors. purified cruzain, Z-FR-AMC fluorescence, 0.01% Triton;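 further: plate controls were neutral wells for no effect and buffer without enzyme for full effect; nearly all actives have a fitted effect of over 40% in size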
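Detergent-containing run (0.01% Triton X-100) in acetate buffer pH 5.5 with 5 mM DTT: enzyme at 1.5 nM final, 15 min compound preincubation at room temperature, then 2 uM Z-FR-AMC substrate. Activity taken as 60 s fluorescence increase at 360/450 nm.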
Papain counter: counter-screen for cruzain inhibitors: papain inhibition | shares compounds with Cruzain Triton | purified papain, Z-FR-AMC fluorescence cleavage | Potency, µM, for the others: max response, negative = inhibition, usual class: inhibitors | actives 41% (n = 410) | AID 2161;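 further: 0% = no-compound wells and -100% = no-enzyme wells; nearly all actives have a fitted effect of over 35% in size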
Target sequence (P00784 whole entry, looked up): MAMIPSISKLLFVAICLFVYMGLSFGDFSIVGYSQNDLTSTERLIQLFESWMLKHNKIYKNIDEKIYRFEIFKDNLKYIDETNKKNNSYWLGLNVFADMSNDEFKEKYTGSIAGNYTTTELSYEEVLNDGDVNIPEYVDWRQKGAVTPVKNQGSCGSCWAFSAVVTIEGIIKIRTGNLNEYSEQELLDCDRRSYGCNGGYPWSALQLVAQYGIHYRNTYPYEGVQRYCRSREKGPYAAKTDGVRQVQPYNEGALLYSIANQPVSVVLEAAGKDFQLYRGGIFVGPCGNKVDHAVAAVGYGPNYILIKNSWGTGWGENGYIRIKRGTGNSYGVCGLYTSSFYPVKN
Active calls of the source: *; ? = inconclusive; . = not tested or not shown. This is a sample that favours compounds with a hit; in the whole collection about 2.5% have one here. The call rests on the fitted dose curve; in most records, active means well fitted curve in the direction sought with a large enough effect; inconclusive means small, poorly fitted or top-dose-only effect, or another doubt; inactive means no such curve, though single readings can be large; an effect the other way counts as inactive or inconclusive. Potency means the concentration at half of the fitted maximal effect.

SMILES | Cruzain inh noDet | Cruzain Triton | others
O=C(N/N=C/C=C\c1ccccc1[N+](=O)[O-])c1ccccn1 | 4.2% | -9.4%
CCNc1ccc(C(=O)N/N=C/c2c(C)nn(-c3ccccc3)c2N2CCCC2)cc1[N+](=O)[O-] | 5.7% | -9.9%
COc1ccccc1N1CCN(C(CNC(=O)C(=O)NCCCN(C)C)c2cccnc2)CC1 (centres undefined) | 12.6% | -2.0%
COC(=O)/C=c1/s/c(=C(/C#N)C(=O)NCc2ccccc2)n(-c2ccccc2)c1=O | ? | 1.2%
COC(=O)CN1C(=O)CSc2ccc(S(=O)(=O)Nc3cccc(Br)c3)cc21 | -5.6% | -9.6%
CCN(CC)CCNc1ncnc2c1[nH]c1ccc(OC)cc12 | ? | 4.2%
CCCCC(=O)Nc1nc(C)c(-c2csc(Nc3ccccc3OC)n2)s1 | ? | -2.9%
O=C1C(=C2CCCCC2)SC(=S)N1Cc1ccco1 | 15.8µM* | 20µM*
O=C1C(Cl)=C(N2CCOCC2)C(=O)N1c1ccccc1Cl | -26.0% | ?
CCCc1nnc(NC(=O)c2cc3ccccc3oc2=O)s1 | -8.9% | 1.7%
O=C1c2cccc3cccc(c23)C(=O)N1c1nccs1 | 6.5% | -4.0%
c1ccc(C[N+]23CN4CN(CN(C4)C2)C3)cc1 | 8.1% | 1.2%
O=C(CSc1ncc(S(=O)(=O)c2ccc(Cl)cc2)c(=O)[nH]1)Nc1cccc(C(F)(F)F)c1 | 20.6% | ?
Cc1ccc(CC(=O)Nc2c(C(=O)N3CCN(c4ccccc4)CC3)oc3ccccc23)cc1 | 10.2% | -5.4%
N#Cc1c(NC(=O)CSc2ncnc3c2cnn3-c2ccccc2Cl)sc2c1CCCC2 | 3.16µM* | 3.3% | Papain counter=9.9%
CC(C)CCNC(=O)Cn1c(SCc2cccc(F)c2)nc2ccncc21 | . | . | Papain counter=-13.7%
CCOc1ccccc1NC(=O)Nc1ccc(Cl)cc1 | -10.1% | -9.7%
Cc1cccc2c1N(C(=O)CN1C(=O)c3ccccc3C1=O)C(C)(C)c1ssc(=S)c1-2 | 12.6µM* | -0.8%
C[N+](C)(C)CCC(=O)c1cccc2ccccc12 | 10µM* | 14.1µM*
N#Cc1c(/N=C/c2ccccc2)oc(-c2ccccc2)c1-c1ccccc1 | 31.6µM* | -8.0%
CCC(C)NC(=O)c1ccc2nc(-c3cccs3)c(-c3cccs3)nc2c1 (centres undefined) | . | . | Papain counter=-3.3%
Cc1nn(CC(=O)NCCc2ccc(Cl)cc2)c(=O)c2cc3cc(F)ccc3n12 | -12.4% | 0.0%
CC[C@H]1C(c2cccc(Cl)c2)=NN(c2ccccc2)[C@@H]1CO | -11.2% | 1.4%
COc1ccc(NC(=O)c2ccc(-c3nc(COc4ccccc4)c(C)o3)cc2)cc1 | 2.1% | -1.6%
O=C(c1cccc(Cl)c1)N1c2ncnn2C2(CCCCC2)[C@@H]2CCCC[C@@H]21 | 4.2% | 0.6%
SMILES | Cruzain inh noDet | Cruzain Triton | others
COc1ccccc1CNC(=O)c1c(O)c2cc(OC)c(OC)cc2[nH]c1=O | 3.16µM* | -6.4%
O=C(Cn1c(=O)oc2cc(S(=O)(=O)N3CCCCCC3)ccc21)NC1CCCCCCC1 | 20µM* | -9.1% | Papain counter=12.4%
CCN1CCN(C(=S)Nc2ccc(Cl)cc2Cl)CC1 | -1.0% | -0.1%
O=c1c(-c2ccc(F)cc2)nc2cnc(N3CCOCC3)nc2n1C1CC1 | 1.2% | 0.1%
COc1ccc(-n2c(/C=C/c3cccc4ccccc34)nc3ccccc3c2=O)cc1OC | ? | -2.8%
Cc1cccc(C(=O)Nc2cccc(C(=O)OCc3cc(=O)n4c5c(sc4n3)CCCC5)c2)c1 | -8.0% | -0.8%
Cc1cc(C)nc(N/N=C/C=C/c2ccccc2)n1 | -2.8% | -7.1%
COc1ccccc1Nc1nn2c(=O)c3ccc(C(=O)NCc4ccc(F)cc4)cc3nc2s1 | -12.2% | -3.6%
CC(=O)Nc1ccc(/C=C/C(=O)c2ccc(-n3nncc3-c3ccccc3)cc2)cc1 | . | . | Papain counter=-6.2%
Cn1c(=O)c2c(-c3ccccc3)n(-n3cnnc3)cc2n(C)c1=O | 6.31µM* | 8.91µM* | Papain counter=12.6µM*
Clc1cccc(C(Cl)(Cl)Cl)n1 | -3.0% | 0.2%
CSCC[C@H](NC(=O)COc1ccc(Cl)cc1Cl)c1nc2ccccc2[nH]1 | 7.5% | 6.31µM* | Papain counter=-3.7%
CC[C@@H]1C(c2cccc(C)c2)=NN(c2ccccc2)[C@H]1C(=O)N1CCOC1=O | 2.9% | 0.6%
Fc1ccc(CSc2ncnc3c2oc2ccccc23)cc1 | 0.0% | -3.1%
O=C(COC(=O)CNC(=O)C1CCCCC1)Nc1ccc2ccccc2c1 | 7.94µM* | 4.47µM* | Papain counter=-14.1%
CCC(C)C(=O)Nc1nc(C)c(-c2csc(Nc3cc(Cl)ccc3OC)n2)s1 (centres undefined) | -15.7% | 1.4%
Cc1c2cnccc2c(C)c2c1c1ccccc1n2CCOC(=O)c1ccccc1 | -3.0% | -13.5%
O=C(CNC(=O)C1CCCCC1)OCC(=O)c1ccccc1 | . | . | Papain counter=15.8µM*
O=C(Nc1cccc(F)c1)C1CCN(S(=O)(=O)c2cccc3nsnc23)CC1 | -8.4% | -7.0%
COc1ccc(C(=O)/C=C/c2cn(CC(O)CN3CCc4ccccc43)c3ccccc23)cc1OC (centres undefined) | -25.7% | -4.6%
O=C(CNC(=O)c1ccccc1)OCC(=O)c1ccccc1 | . | . | Papain counter=-24.7%
Cc1ccc(S(=O)(=O)N[C@@H](CCCCN)C(=O)CCl)cc1 | 1µM* | 0.794µM* | Papain counter=3.98µM*
Cc1ccc(OCCCCn2c(CCNC(=O)C3CCCCC3)nc3ccccc32)cc1 | . | . | Papain counter=31.6µM*
CNC(=O)c1cc2cccc(OC)c2oc1=O | -6.6% | -3.2%
COc1ccc(C2=C(C)C(=O)N(Cc3ccc(C(=O)NCc4cccc(C)c4)cc3)S2(=O)=O)cc1 | 25.1µM* | -18.6%
SMILES | Cruzain inh noDet | Cruzain Triton | others
O=C(O)CCN1C(=O)C(=C2CCCCCC2)SC1=S | -2.0% | -0.7%
Cc1ccc(S(=O)(=O)C(CNC(=O)C(=O)NCCc2ccccc2)c2cccs2)cc1 (centres undefined) | 17.2% | 2.1%
Cc1onc(-c2ccccc2Cl)c1C(=O)Nc1ccc2c(c1)OCO2 | -0.8% | -2.0%
COc1ccc2nc(SCC(=O)N3CCCCCC3)c(C#N)cc2c1 | -2.4% | -4.3%
Cc1ccc2[nH]c(=O)c(CN(Cc3ccccc3)Cc3nnnn3Cc3ccco3)cc2c1 | . | . | Papain counter=-12.9%
CC(C)(CO)[C@H](O)C(=O)NCCC(=O)O | -3.6% | -4.7%
Cc1ccc(OCCn2c(CCNC(=O)C3CCCCC3)nc3ccccc32)cc1 | -9.5% | 1.26µM* | Papain counter=-13.7%
Cc1ccc(NC(=O)COc2ccc3oc4c(c3c2)CCCC4)c(C)c1 | 10.1% | -0.9%
O=C(Nc1c(C(=O)c2ccc(Cl)cc2)oc2ccccc12)c1cc(=O)c2ccccc2o1 | -2.2% | 7.3%
COc1ccccc1OCCCn1c(CCNC(=O)C2CCCCC2)nc2ccccc21 | . | . | Papain counter=28.2µM*
